From PubChem
This excerpt belongs to a sample that is enriched for hits.
mcGAS RapidFire: inhibitors of mouse cGAS. Q8C6L5. hit rate 0.18% among 130,000. recombinant mouse cGAS, cGAMP by RapidFire MS. inhibition, % at 12.5 µM;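 active = inhibition of cGAS enzyme activity at or above 60%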;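 also: enzyme stimulated by 45 bp dsDNA with ATP and GTP substrates; cGAMP share of summed cGAMP plus half ATP and half GTP signals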
Numbers stand for hits; - = inactive; ! = a repeat was not active.

SMILES	mcGAS RapidFire
CC(Cc1cccc(F)c1)NCCc1nc2ccccc2[nH]1 (centres undefined)	-
O=C(Cc1csc(-c2cnccn2)n1)N1CCN(CCO)CC1	-
Cc1nc2ccc(N)cc2c(=O)n1-c1ccccc1	-
Oc1cc(Cl)ccc1Oc1ccc(Cl)cc1Cl	-
COc1cc(OC)c(C2=CCN(Cc3ccc(C#N)cc3F)CC2)c(OC)c1	-
CC(=O)OCC1=C(C(=O)O)N2C(=O)[C@@H](NC(=O)CCCC(N)C(=O)O)C2SC1 (some centres undefined)	73!
CC1(C)CC2=NN(c3ccccc3)P(=S)(OC(C)(C)C)C2=C(N2CCCCC2)C1 (centres undefined)	-
COc1ccc(C(N)Cc2ccccc2C)cc1OC (centres undefined)	-
O=C(c1cc([N+](=O)[O-])c[nH]1)C(Cl)(Cl)Cl	-
CC(C)(C)C(=O)NC1CCSC1=O (centres undefined)	76
CCC(C)(C)C(=O)NC1CCSC1=O (centres undefined)	-
COc1ccc(-n2cc(C3=CCN(Cc4c(C)noc4C)CC3)cn2)cc1	-
C1C[C@H]2CC[C@@H](CN1)N2C1CSCCSC1	-
O=P(NC1CCCCC1)(NC1CCCCC1)Oc1ccccc1	-
